Laboratory results as given in PubChem BioAssay (EPA / NIEHS).
Where “and” joins values, the source holds several entries; their conditions need not be identical. Equal values may be shown once. Results filed as inconclusive are left out. Calls of active or inactive are those of the source. How the source made its calls, unless noted: active means hit-call score of the fitted dose curve at least 0.9, where 1 is the maximum; inactive means score below 0.9.

Key:
[1] = molecular target: Estrogen-related receptor gamma (Homo sapiens) (UniProt P62508); assay: ATG_ERRg_TRANS: Attagene TRANS-FACTORIAL HepG2 Assay for human Estrogen-Related Receptor gamma (ERRg) (AID 2282977; active means hit-call score of the fitted dose curve at least 0.9, where 1 is the maximum;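 further: hits increase reporter signal over DMSO so potencies reflect activators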); conditions: HepG2 Attagene TRANS reporter, ERRg transactivation
Method in brief: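 HepG2 cells transiently transfected with multiplexed GAL4-UAS reporter units and chimeric NR-Gal4 constructs were exposed to test chemicals for 24 h. Reporter mRNA was measured by RT-PCR, 6-FAM primer extension, HpaI digestion and capillary electrophoresis; gain-of-signal versus DMSO.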

[2] = molecular target: Glucocorticoid receptor (Homo sapiens) (UniProt P04150); assay: ATG_GR_TRANS: Attagene TRANS-FACTORIAL HepG2 Assay for human Glucocorticoid Receptor (GR) (AID 2282978; active means hit-call score of the fitted dose curve at least 0.9, where 1 is the maximum;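 further: activators score as hits since higher reporter transcript over DMSO is fitted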); conditions: HepG2 Attagene TRANS GR reporter, mRNA transcription
Method in brief: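 Transiently transfected HepG2 cells express chimeric NR-GAL4 proteins acting on GAL4-UAS reporter units. Compounds are applied for 24 h. mRNA induction over DMSO is measured by capillary electrophoresis.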

[3] = molecular target: Oxysterols receptor LXR-alpha (Homo sapiens) (UniProt Q13133); assay: ATG_LXRa_TRANS: Attagene TRANS-FACTORIAL HepG2 Assay for human Liver X Receptor alpha (LXRa) (AID 2282980; active means hit-call score of the fitted dose curve at least 0.9, where 1 is the maximum); conditions: HepG2 Attagene TRANS reporter, LXRa transactivation
Method in brief: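 HepG2 cells were transiently transfected with multiplexed reporter units driven by chimeric LXRa–GAL4 fusion proteins, then dosed for 24 h. Reporter mRNA was quantified by RT-PCR, fluorescent labelling and capillary electrophoresis; gain of signal fitted against DMSO baseline.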

[4] = molecular target: Hepatocyte nuclear factor 4-alpha (Homo sapiens) (UniProt P41235); assay: ATG_HNF4a_TRANS: Attagene TRANS-FACTORIAL HepG2 Assay for human Hepatocyte Nuclear Factor 4 alpha (HNF4a) (AID 2282982; active means hit-call score of the fitted dose curve at least 0.9, where 1 is the maximum); conditions: HepG2 HNF4a transactivation reporter, mRNA readout
Method in brief: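 HepG2 cells transiently transfected with multiplexed GAL4-UAS reporter units responsive to chimeric NR-GAL4 proteins; compound exposure 24 h. Reporter mRNA quantified by RT-PCR, 6-FAM labelling, HpaI digestion and capillary electrophoresis; gain of signal versus DMSO baseline.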

[5] = ATG_M_32_TRANS: Attagene TRANS-FACTORIAL HepG2 Assay for M32 Transcription Factor (Internal Marker) (AID 2282984; active means hit-call score of the fitted dose curve at least 0.9, where 1 is the maximum); conditions: HepG2 Attagene TRANS M32 internal marker reporter
Method in brief: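 HepG2 cells transiently transfected with multiple GAL4-UAS reporter transcription units, dosed for 24 hours; reporter mRNA quantified by RT-PCR, 6-FAM primer extension, HpaI digestion and capillary electrophoresis. Gain-of-signal fitted versus DMSO baseline; internal background-control marker.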

[6] = molecular target: Nuclear receptor subfamily 4 group A member 2 (Homo sapiens) (UniProt P43354); assay: ATG_NURR1_TRANS: Attagene TRANS-FACTORIAL HepG2 Assay for human Nuclear Receptor Related Protein 1 (NURR1) (AID 2282985; active means hit-call score of the fitted dose curve at least 0.9, where 1 is the maximum); conditions: HepG2 Attagene TRANS reporter, mRNA readout
Method in brief: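 HepG2 cells transiently transfected with GAL4-UAS reporter units and chimeric NR-Gal4 constructs; chemical exposure 24 h. Reporter mRNA quantified by RT-PCR, fluorescent labelling and capillary electrophoresis; gain of signal fitted relative to DMSO baseline.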

[7] = molecular target: Nuclear respiratory factor 1 (Homo sapiens) (UniProt Q16656); assay: ATG_NRF1_CIS: Attagene CIS-FACTORIAL HepG2 Assay for human Nuclear Respiratory Factor 1 (NRF1) Orphan Gene (AID 2282987); conditions: HepG2 NRF1 cis-element reporter, Attagene multiplex; actives raise or lower the signal
Method in brief: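 Reporter mRNA induction or loss in HepG2 cells after 24 h dosing; cis-regulated reporter constructs report endogenous transcription-factor activity. Quantified by RT-PCR/capillary electrophoresis fluorescence, DMSO-referenced.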

[8] = ATG_NFI_CIS: Attagene CIS-FACTORIAL HepG2 Assay for human Nuclear Factor I (NFI) (AID 2282989); conditions: HepG2 cis-regulatory reporter, NFI response element transcription; actives raise or lower the signal
Method in brief: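 Reporter transcripts were measured by RT-PCR with fluorescent primer extension and capillary electrophoresis 24 h post-treatment. HepG2 cells carried transiently transfected cis-regulated reporter constructs reporting endogenous factor activity; gain or loss fitted against DMSO baseline.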

[9] = molecular target: Myc proto-oncogene protein (Homo sapiens) (UniProt P01106); assay: ATG_Myc_CIS: Attagene CIS-FACTORIAL HepG2 Assay for human Myelocytomatosis (Myc) Proto-Oncogene Transcription Factor (AID 2282990); conditions: HepG2, Attagene cis-reporter transcription factor activity; actives raise or lower the signal
Method in brief: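 Multiplexed cis-reporter transcription in HepG2 cells after 24 h chemical treatment. Reporter mRNA measured by RT-PCR and capillary electrophoresis fluorescence; activity fitted bidirectionally against DMSO control.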

[10] = ATG_NF_kB_CIS: Attagene CIS-FACTORIAL HepG2 Assay for human Nuclear Factor Kappa B (NF-kB) (AID 2282991); conditions: HepG2 Attagene cis-factorial NF-kB reporter mRNA; actives raise or lower the signal
Method in brief: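 DMSO served as negative control and baseline for bidirectional curve fitting. Transiently transfected HepG2 cells were dosed for 24 h, then reporter transcripts were measured by RT-PCR with capillary electrophoresis detection.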

[11] = ATG_NRF2_ARE_CIS: Attagene CIS-FACTORIAL HepG2 Assay for human Nuclear Factor Erythroid 2 Related Factor 2 (NFR2) response to Antioxidant Response Elements (ARE) (AID 2282992); conditions: HepG2 Attagene ARE/NRF2 reporter, transcription factor activity; actives raise or lower the signal
Method in brief: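 Multiplexed reporter mRNA profiling in HepG2 after a 24 h chemical exposure. Curves fitted in both directions relative to DMSO negative control.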

[12] = ATG_Oct_MLP_CIS: Attagene CIS-FACTORIAL HepG2 Assay for human Octamer-Binding Transcription Factor (Oct) (AID 2282993); conditions: HepG2 Attagene cis-factorial Oct reporter, mRNA; actives raise or lower the signal
Method in brief: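 Readout is reporter transcript level from RT-PCR with fluorescent primer extension and capillary electrophoresis, fitted in both directions against DMSO. Transfected HepG2 reporter units report endogenous factor activity after 24 h dosing.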

[13] = molecular target: Cellular tumor antigen p53 (Homo sapiens) (UniProt P04637); assay: ATG_p53_CIS: Attagene CIS-FACTORIAL HepG2 Assay for human p53 Transcription Factor (AID 2282994); conditions: HepG2 p53 cis-element reporter, Attagene mRNA; actives raise or lower the signal
Method in brief: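 Multiplexed reporter mRNA assay in human HepG2 liver cells; cis-regulated units report endogenous factor activity. Values come from bidirectional curve fitting against DMSO negative control after 24 h treatment.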

[14] = molecular target: Oxysterols receptor LXR-beta (Homo sapiens) (UniProt P55055); assay: ATG_LXRb_TRANS: Attagene TRANS-FACTORIAL HepG2 Assay for human Liver X Receptor beta (LXRb) (AID 2282981; active means hit-call score of the fitted dose curve at least 0.9, where 1 is the maximum); conditions: HepG2 Attagene TRANS GAL4-LXRb reporter, mRNA
Method in brief: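 HepG2 cells transiently transfected with multiple reporter transcription units carrying chimeric NR-Gal4 proteins acting on GAL4-UAS reporters; compound exposure 24 h. Reporter mRNA quantified by RT-PCR, 6-FAM labelling, HpaI digestion and capillary electrophoresis; gain of signal versus DMSO.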

[15] = ATG_M_06_TRANS: Attagene TRANS-FACTORIAL HepG2 Assay for M06 Transcription Factor (Internal Marker) (AID 2282983; active means hit-call score of the fitted dose curve at least 0.9, where 1 is the maximum); conditions: HepG2 Attagene TRANS M06 internal marker reporter
Method in brief: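 HepG2 cells transiently transfected with multiplexed GAL4-UAS reporter transcription units; after 24 h compound exposure, reporter mRNA measured by RT-PCR, FAM-labelled primer extension, HpaI digestion and capillary electrophoresis. Gain-of-signal fitted versus DMSO baseline; background control readout.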

[16] = molecular target: Transcriptional activator Myb (Homo sapiens) (UniProt P10242); assay: ATG_Myb_CIS: Attagene CIS-FACTORIAL HepG2 Assay for human Myeloblastosis (Myb) Proto-Oncogene Transcription Factor (AID 2282986); conditions: HepG2 Attagene CIS-FACTORIAL Myb reporter transcription; actives raise or lower the signal
Method in brief: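 Using HepG2 liver cells bearing transiently transfected cis-promoter reporter constructs, the assay measures induction or loss of reporter mRNA after 24 hours of dosing. Detection used fluorescently labeled RT-PCR products separated by capillary electrophoresis.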

[17] = BSK_3C_TissueFactor: BioMAP Diversity Plus: 3C Assay for Tissue Factor Biomarker Activity (AID 2282997); conditions: BioMAP 3C HUVEC, tissue factor biomarker readout; actives raise or lower the signal
Method in brief: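 Primary human umbilical vein endothelial cells in the 3C system were exposed to test chemical for 24 h, then Tissue Factor measured by ELISA. Activity was fitted bidirectionally against DMSO as negative control and baseline.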

[18] = BSK_3C_uPAR: BioMAP Diversity Plus: 3C Assay for Urokinase-type plasminogen activator receptor (uPAR) Biomarker Activity (AID 2282998); conditions: BioMAP 3C HUVEC, uPAR biomarker ELISA; actives raise or lower the signal
Method in brief: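 Cell-surface uPAR on HUVEC (3C system) read by ELISA at 24 h post-treatment, with DMSO as baseline and fitting in both directions. Parallel cultures stained with SRB to flag overt cytotoxicity.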

[19] = BSK_3C_VCAM1: BioMAP Diversity Plus: 3C Assay for Vascular cell adhesion molecule 1 (VCAM1) Biomarker Activity (AID 2282999); conditions: BioMAP 3C HUVEC, VCAM1 ELISA, cytokine-stimulated; actives raise or lower the signal
Method in brief: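 Human umbilical vein endothelial cells were dosed with compound for 24 h, after which cell-surface VCAM-1 was quantified by ELISA. Bidirectional curve fitting used DMSO as negative control and activity baseline.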

[20] = molecular target: Bile acid receptor (Homo sapiens) (UniProt Q96RI1); assay: ATG_FXR_TRANS: Attagene TRANS-FACTORIAL HepG2 Assay for Farnesoid X Receptor (FXR) (AID 2282979; active means hit-call score of the fitted dose curve at least 0.9, where 1 is the maximum;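 further: hits raise reporter mRNA above DMSO so AC50 marks FXR activation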); conditions: HepG2 Attagene TRANS FXR-GAL4 reporter transcription
Method in brief: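 HepG2 cells transiently transfected with reporter constructs in which a chimeric FXR-GAL4 protein drives a GAL4-UAS reporter; 24 h compound exposure. Reporter mRNA measured by RT-PCR, FAM labelling, HpaI digestion and capillary electrophoresis; gain-of-signal versus DMSO.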

Measured: AC50

Chain of Nuclear receptor subfamily 4 group A member 2 (Homo sapiens) (P43354 whole entry, looked up, the tested form may be a part): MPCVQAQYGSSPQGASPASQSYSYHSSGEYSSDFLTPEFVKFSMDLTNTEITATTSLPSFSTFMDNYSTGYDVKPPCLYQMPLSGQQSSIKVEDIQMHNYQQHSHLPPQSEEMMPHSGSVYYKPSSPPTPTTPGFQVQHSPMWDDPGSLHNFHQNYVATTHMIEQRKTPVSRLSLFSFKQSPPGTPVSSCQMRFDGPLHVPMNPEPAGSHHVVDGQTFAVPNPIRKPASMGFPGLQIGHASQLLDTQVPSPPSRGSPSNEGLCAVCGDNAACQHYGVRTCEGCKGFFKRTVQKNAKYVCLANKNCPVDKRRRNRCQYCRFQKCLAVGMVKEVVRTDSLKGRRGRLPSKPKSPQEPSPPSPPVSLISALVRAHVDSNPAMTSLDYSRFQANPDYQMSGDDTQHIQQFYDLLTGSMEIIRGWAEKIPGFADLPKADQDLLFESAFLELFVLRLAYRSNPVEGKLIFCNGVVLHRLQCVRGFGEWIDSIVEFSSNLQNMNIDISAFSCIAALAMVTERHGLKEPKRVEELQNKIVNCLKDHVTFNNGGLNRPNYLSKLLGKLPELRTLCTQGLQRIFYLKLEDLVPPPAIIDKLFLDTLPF
Chain of Oxysterols receptor LXR-beta (Homo sapiens) (P55055 whole entry, looked up, the tested form may be a part): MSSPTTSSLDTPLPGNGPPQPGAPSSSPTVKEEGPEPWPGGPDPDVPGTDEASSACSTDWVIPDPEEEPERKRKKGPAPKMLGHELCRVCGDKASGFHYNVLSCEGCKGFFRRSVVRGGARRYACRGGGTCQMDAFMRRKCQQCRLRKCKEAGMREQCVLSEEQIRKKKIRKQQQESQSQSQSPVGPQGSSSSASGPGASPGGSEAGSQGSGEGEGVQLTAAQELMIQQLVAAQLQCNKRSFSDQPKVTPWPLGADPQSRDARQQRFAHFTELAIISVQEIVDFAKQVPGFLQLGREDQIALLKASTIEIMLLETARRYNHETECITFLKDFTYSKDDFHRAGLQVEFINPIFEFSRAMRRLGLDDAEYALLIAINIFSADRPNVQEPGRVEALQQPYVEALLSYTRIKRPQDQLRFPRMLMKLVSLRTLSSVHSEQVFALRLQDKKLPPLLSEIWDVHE
Chain of Transcriptional activator Myb (Homo sapiens) (P10242 whole entry, looked up): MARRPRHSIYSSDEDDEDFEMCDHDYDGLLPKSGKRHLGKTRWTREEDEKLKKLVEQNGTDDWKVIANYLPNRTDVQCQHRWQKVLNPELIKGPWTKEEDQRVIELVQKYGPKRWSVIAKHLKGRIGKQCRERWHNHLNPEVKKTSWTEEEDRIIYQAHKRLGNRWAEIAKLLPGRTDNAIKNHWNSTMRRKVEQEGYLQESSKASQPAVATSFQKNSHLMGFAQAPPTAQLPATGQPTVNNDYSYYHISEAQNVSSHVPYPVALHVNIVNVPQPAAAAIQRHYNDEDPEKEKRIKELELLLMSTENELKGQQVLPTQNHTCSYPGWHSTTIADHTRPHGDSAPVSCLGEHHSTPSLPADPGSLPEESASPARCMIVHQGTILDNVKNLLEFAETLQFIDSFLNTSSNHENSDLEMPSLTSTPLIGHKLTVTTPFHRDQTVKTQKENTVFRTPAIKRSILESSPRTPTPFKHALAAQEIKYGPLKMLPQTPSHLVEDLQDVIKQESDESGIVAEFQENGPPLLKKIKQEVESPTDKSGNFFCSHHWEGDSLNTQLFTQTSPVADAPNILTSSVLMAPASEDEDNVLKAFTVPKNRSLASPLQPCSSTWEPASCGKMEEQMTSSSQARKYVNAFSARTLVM
Chain of Myc proto-oncogene protein (Homo sapiens) (P01106 whole entry, looked up): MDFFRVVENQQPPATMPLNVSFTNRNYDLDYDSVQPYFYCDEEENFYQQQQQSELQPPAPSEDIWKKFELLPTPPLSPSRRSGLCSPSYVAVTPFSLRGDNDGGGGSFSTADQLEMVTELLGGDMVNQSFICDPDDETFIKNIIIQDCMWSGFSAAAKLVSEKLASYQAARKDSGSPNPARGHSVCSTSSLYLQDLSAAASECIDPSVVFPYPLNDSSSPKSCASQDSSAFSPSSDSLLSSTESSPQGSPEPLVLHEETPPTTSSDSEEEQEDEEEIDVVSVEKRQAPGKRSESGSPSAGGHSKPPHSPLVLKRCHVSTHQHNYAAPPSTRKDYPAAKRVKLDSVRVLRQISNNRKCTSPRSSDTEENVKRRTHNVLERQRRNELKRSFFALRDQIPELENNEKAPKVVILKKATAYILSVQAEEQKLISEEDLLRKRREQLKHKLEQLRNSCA
Chain of Cellular tumor antigen p53 (Homo sapiens) (P04637 whole entry, looked up): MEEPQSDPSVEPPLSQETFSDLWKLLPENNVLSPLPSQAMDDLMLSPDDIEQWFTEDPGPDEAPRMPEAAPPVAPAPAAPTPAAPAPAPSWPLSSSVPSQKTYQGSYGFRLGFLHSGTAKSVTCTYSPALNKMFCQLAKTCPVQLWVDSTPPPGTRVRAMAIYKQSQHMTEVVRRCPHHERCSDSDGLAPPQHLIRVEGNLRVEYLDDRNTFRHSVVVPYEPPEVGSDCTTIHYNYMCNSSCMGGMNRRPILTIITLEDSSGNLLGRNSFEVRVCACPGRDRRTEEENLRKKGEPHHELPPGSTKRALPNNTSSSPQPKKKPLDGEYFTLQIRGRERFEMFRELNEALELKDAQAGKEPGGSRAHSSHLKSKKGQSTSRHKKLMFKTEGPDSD
Chain of Nuclear respiratory factor 1 (Homo sapiens) (Q16656 whole entry, looked up): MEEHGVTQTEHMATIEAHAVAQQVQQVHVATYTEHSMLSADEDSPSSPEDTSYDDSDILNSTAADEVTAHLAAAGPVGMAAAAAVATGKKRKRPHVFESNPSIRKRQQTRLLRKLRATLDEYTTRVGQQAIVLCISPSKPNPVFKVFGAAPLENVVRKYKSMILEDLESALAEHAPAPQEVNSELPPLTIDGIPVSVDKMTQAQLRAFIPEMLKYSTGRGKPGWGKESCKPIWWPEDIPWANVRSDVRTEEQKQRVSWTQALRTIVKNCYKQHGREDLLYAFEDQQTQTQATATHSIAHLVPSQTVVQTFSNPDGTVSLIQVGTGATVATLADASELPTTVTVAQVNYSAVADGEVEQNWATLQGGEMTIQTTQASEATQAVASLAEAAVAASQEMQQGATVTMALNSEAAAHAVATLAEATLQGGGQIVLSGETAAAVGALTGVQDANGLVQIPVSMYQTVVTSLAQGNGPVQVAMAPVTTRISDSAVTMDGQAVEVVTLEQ
Chain of Glucocorticoid receptor (Homo sapiens) (P04150 whole entry, looked up, the tested form may be a part): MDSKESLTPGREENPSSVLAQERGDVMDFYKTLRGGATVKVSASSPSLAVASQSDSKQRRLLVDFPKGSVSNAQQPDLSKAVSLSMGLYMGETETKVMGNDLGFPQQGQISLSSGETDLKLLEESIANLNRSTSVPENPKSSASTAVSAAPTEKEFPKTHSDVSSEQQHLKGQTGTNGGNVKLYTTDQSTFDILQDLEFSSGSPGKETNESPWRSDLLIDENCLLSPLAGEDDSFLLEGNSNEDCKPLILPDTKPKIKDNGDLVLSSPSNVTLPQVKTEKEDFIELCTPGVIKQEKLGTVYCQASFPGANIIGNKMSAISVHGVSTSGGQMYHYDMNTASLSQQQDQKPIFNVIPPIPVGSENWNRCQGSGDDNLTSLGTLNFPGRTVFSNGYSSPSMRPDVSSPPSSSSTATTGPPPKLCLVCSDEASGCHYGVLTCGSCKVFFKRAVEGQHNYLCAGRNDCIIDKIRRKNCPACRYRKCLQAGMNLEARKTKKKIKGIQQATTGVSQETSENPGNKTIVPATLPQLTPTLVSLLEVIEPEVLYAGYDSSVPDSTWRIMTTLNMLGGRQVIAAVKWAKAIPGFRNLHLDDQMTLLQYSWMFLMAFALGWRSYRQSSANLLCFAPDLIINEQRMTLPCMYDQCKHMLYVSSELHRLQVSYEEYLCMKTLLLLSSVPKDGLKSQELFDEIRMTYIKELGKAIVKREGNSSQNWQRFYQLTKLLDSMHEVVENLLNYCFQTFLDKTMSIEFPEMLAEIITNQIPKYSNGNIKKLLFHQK
Chain of Bile acid receptor (Homo sapiens) (Q96RI1 whole entry, looked up, the tested form may be a part): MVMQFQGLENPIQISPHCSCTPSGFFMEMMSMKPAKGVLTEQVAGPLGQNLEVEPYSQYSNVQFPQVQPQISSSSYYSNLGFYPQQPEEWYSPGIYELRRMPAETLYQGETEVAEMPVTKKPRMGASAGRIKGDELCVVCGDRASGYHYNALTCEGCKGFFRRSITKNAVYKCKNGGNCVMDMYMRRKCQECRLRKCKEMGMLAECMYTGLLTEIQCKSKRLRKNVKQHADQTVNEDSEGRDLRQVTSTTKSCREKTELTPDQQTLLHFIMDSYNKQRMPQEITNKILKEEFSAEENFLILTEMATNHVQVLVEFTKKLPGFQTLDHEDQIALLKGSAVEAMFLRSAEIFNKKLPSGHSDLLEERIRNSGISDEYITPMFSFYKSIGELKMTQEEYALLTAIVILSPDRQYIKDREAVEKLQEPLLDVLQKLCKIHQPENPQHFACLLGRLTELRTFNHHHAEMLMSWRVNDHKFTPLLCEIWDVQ
Chain of Oxysterols receptor LXR-alpha (Homo sapiens) (Q13133 whole entry, looked up, the tested form may be a part): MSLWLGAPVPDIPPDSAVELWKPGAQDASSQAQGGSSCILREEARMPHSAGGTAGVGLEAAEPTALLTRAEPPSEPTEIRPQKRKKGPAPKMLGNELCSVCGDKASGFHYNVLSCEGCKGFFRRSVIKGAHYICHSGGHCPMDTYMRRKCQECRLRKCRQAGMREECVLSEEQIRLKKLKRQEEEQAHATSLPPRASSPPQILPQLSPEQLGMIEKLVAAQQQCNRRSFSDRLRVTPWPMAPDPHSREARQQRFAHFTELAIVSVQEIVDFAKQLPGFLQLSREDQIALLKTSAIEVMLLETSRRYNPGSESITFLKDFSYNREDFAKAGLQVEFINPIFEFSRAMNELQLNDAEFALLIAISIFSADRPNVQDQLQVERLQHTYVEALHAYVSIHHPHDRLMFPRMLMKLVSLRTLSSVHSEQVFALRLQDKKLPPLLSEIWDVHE

CCc1cccc(C)c1N
inactive: [1] | [2] | [3] | [4] | [5] | [6] | [7] | [8] | [9] | [10] | [11] | [12] | [13]

C=C(C)OC(C)=O
inactive: [1] | [2] | [3] | [14] | [4] | [15] | [5] | [6] | [16] | [7] | [8] | [9] | [10] | [11] | [12] | [13]

CCOC(=O)/C=C\C(=O)OCC
inactive: [1] | [2] | [14] | [4] | [5] | [6] | [7] | [8] | [9] | [10] | [12] | [13] | [17] | [18] | [19]
active: [11] 11.4 µM

COc1ccc(C(=O)/C(Br)=C\C(=O)O)cc1
active: [10] 13 µM | [11] 2.53 µM | [12] 49.4 µM | [17] 11.9 µM and 10.2 µM | [18] 29.7 µM and 31.7 µM | [19] 14.2 µM and 20 µM
inactive: [1] | [20] | [14] | [4] | [15] | [5] | [6] | [16] | [7] | [8] | [9] | [13]

CCCCNC(=S)NCCCC
inactive: [1] | [2] | [20] | [4] | [15] | [5] | [16] | [7] | [8] | [9] | [10] | [11] | [12] | [13]

COC(OC)(C(=O)c1ccccc1)c1ccccc1
inactive: [1] | [2] | [4] | [15] | [5] | [6] | [16] | [7] | [8] | [9] | [10] | [11] | [17] | [18] | [19]

CCCCCCOC(=O)CCCCC(=O)OCCCCCC
inactive: [1] | [20] | [14] | [15] | [7] | [8] | [9] | [10] | [11] | [12] | [13] | [17] | [18] | [19]

O=S(=O)(O)c1ccc(Nc2nc(Nc3ccc(C=Cc4ccc(Nc5nc(Nc6ccc(S(=O)(=O)O)cc6)nc(N(CCO)CCO)n5)cc4S(=O)(=O)O)c(S(=O)(=O)O)c3)nc(N(CCO)CCO)n2)cc1
inactive: [1] | [2] | [4] | [15] | [5] | [6] | [16] | [7] | [8] | [9] | [10] | [11] | [12] | [13]

CC(C)c1cccc(C(C)C)c1N
inactive: [1] | [2] | [3] | [14] | [4] | [15] | [5] | [6] | [16] | [7] | [8] | [9] | [10] | [11] | [12] | [13] | [17] | [18] | [19]
